Several values for one entry are separate records, joined by “and”; a condition that tells them apart may be missing. Identical values can stand only once. Records with an inconclusive call do not appear. Where a call stands in place of a potency, no number is given. More than one record can exist for a structure, and the calls need not agree. Activity calls are given as the source filed them. Calls come from the whole dose curve; as a rule, active = well fitted inhibition curve with a large enough effect in the signal ratio in the repeat runs; inconclusive = weak or mixed curves, or effect the other way; inactive = flat fitted curve, though single readings scatter; the % refers to the signal ratio.
Experiment: qHTS assay for small molecule disruptors of the mitochondrial membrane potential (AID 720635)
Settings: HepG2 mitochondrial membrane potential, Mito-MPS dye ratio; series mostly up to 83.2 µM
Excerpt: U.S. Tox21 Program National Center for Advancing Translational Sciences [NCATS] NIH Chemical Genomics Center [NCGC] U.S. Environmental Protection Agency [EPA] National Institutes of Environmental Health Sciences [NIEHS] National Toxicology Program [NTP] U.S. Food and Drug Administration [FDA] Tox21 Assay Overview: Mitochondrial membrane potential (MMP), one of the parameters for mitochondrial function, is generated by mitochondrial electron transport chain that creates an electrochemical gradient by a series of redox reactions. This gradient drives the synthesis of ATP, a crucial molecule for various cellular processes. Measuring MMP in living cells is commonly used to assess the effect of chemicals on mitochondrial function. […] The dye accumulates in the mitochondria of healthy cells as aggregates, with red fluorescence. The mitochondrial potential collapses and the dye can no longer accumulate in the mitochondria and remains in the cytoplasm in monomers, with green fluorescence.
Tox21 Assay Protocol Summary: 2,000 HepG2 cells in 5 uL/well were dispensed into black, clear-bottom 1536-well plates using a Multidrop Combi (Thermo Scientific) dispenser. The assay plates were incubated overnight at 37C to allow cells to attach to the wells, followed by the transfer of 23 nL compound or DMSO vehicle by a pin tool (Kalypsys). The plates were incubated for 1 hr at 37C and 5% CO2, followed by the addition of 5 uL of 2X Mito-MPS dye (BD Biosciences) into each well using Flying Reagent Dispenser (Aurora Discovery) and then following 30 min incubation at 37C. Fluorescence intensity (490nm excitation and 535nm emission for monomers; and 540nm excitation and 590nm emissions for aggregates) was measured using an Envision plate reader.
Potency is the fitted concentration of half-maximal effect.

Row | SMILES | Potency
1 | CC(=O)C(C)C | inactive
2 | CCCCCCCCO | inactive
3 | Cc1cc(C)c(O)c(C)c1 | inactive
4 | CCCCC(CC)COC(=O)c1ccc(C(=O)OCC(CC)CCCC)cc1 (stereo not given) | inactive
5 | CC(C)c1ccc(C(C)C)cc1 | inactive
6 | Cc1ccncc1 | inactive
7 | CC1(C)[C@@H](O[C@H]2O[C@H](C(=O)O)[C@@H](O)[C@H](O)[C@H]2O[C@@H]2O[C@H](C(=O)O)[C@@H](O)[C@H](O)[C@H]2O)CC[C@]2(C)[C@H]3C(=O)C=C4[C@@H]5C[C@@](C)(C(=O)O)CC[C@]5(C)CC[C@@]4(C)[C@]3(C)CC[C@@H]12 | inactive
8 | O=Cc1ccc(CO)o1 | inactive
9 | CC(=O)OCCC(C)C | inactive
10 | C=C1C[C@]23C[C@@]1(O)CC[C@H]2[C@@]12C=C[C@H](O)[C@@](C)(C(=O)O1)[C@H]2[C@@H]3C(=O)O | inactive
11 | O=C(NCC1CCCCN1)c1cc(OCC(F)(F)F)ccc1OCC(F)(F)F (stereo not given) | inactive
12 | CC(=O)OC[C@H]1O[C@@](COC(C)=O)(O[C@H]2O[C@H](COC(C)=O)[C@@H](OC(C)=O)[C@H](OC(C)=O)[C@H]2OC(C)=O)[C@@H](OC(C)=O)[C@@H]1OC(C)=O | inactive
13 | CCOC(=O)c1ccc(O)cc1 | inactive and 21.7 µM (active)
14 | CC(=O)CC(=O)N(C)C | inactive
15 | CCN(CC)CCNC(=O)c1ccc(N)cc1 | 13.3 µM (active)
16 | CCCCCNCCCCC | inactive
17 | O=C1CCCCCCCCCCC1 | inactive
18 | COC(=O)OC | inactive
19 | Nc1cccc(N)n1 | 14.8 µM (active) and 48.6 µM (active)
20 | COC(=O)CCCCC(=O)OC | inactive

Row | SMILES | Potency
21 | Brc1ccc(Oc2ccc(Br)cc2)cc1 | 21.7 µM (active) and 27.3 µM (active)
22 | O=C1OC(=O)c2c(Cl)c(Cl)c(Cl)c(Cl)c21 | inactive
23 | CN1CCCC1=O | inactive
24 | CO[Si](CCCNCCN)(OC)OC | inactive
25 | CC(=O)Nc1ccc(CC(=O)O)cc1 | inactive
26 | COc1c2ccoc2cc2oc(=O)ccc12 | inactive
27 | CN=C(NC#N)NCCSCc1nc[nH]c1C | inactive
28 | CC(O)CNCC(C)O (stereo not given) | inactive
29 | O=[N+]([O-])c1cc(C(F)(F)F)ccc1Cl | inactive
30 | Oc1ccc(Cc2ccccc2O)cc1 | 11 µM (active) and 27.3 µM (active)
31 | O=C1C(N(CO)C(=O)NCO)N(CO)C(=O)N1CO (stereo not given) | inactive
32 | OCCOCCOCCOCCOCCO | inactive
33 | Cc1ccc(C)c(S(=O)(=O)O)c1 | inactive
34 | CCCOCC(C)O (stereo not given) | 54.5 µM (active) and inactive
35 | N[C@@H](Cc1cc(I)c(Oc2ccc(O)c(I)c2)c(I)c1)C(=O)O | 23.7 µM (active)
36 | O=C(O)C1=NN(c2ccc(S(=O)(=O)O)cc2)C(=O)C1 | inactive
37 | NC(N)=S | inactive
38 | O=C(Cl)c1ccc(C(=O)Cl)cc1 | inactive
39 | C=C(CC(=O)O)C(=O)O | inactive
40 | CCCCCC(C)=O | inactive

— PubChem BioAssay (Tox21)
